# From PubChem BioAssay AID449764 (Southern Research Specialized Biocontainment Screening …, 2010)
# The whole screen tested about 2,300 compounds, of which about 1,700 (74%) were called active. How the calls were made is not given here. The set was probably picked from earlier hits. This is one part of the list. Measured potencies and affinities stand elsewhere.
# Experiment: Confirmatory growth inhibition assay, Mycobacterium tuberculosis H37Rv, absence of glycerol (AID 449764);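 further: growth read after 7 days of incubation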
# Conditions: no glycerol; series mostly up to 100 µM
row,SMILES,outcome
1,CCOc1ccc(N2C(=O)CS/C2=C(\C(Cl)=C(Cl)Cl)[N+](=O)[O-])cc1,inactive
2,CC(=O)c1c(C)n([O-])c2cc(F)c(F)cc2[n+]1=O,inactive
3,CCCCn1c(-c2ccc(C(C)(C)C)cc2)nc2cc3[nH]c(=O)c(C(C)C)nc3cc21,inactive
4,Cc1nn(-c2ccccc2)c(N2CCCC2)c1/C=N/Nc1ccc(S(N)(=O)=O)cc1[N+](=O)[O-],inactive
5,CC(=O)/C(=N\Nc1ccc(C)cc1)N1CCOCC1,inactive
6,Cc1ccc(C(=O)CCC(=O)OCC(=O)Nc2c(C)nn(-c3ccccc3)c2C)cc1,inactive
7,CCCCCn1c(CN2CCN(c3cccc(Cl)c3)CC2)nc2c1c(=O)[nH]c(=O)n2C,inactive
8,CSc1cccc(N=C2C(=O)Nc3ccccc32)c1,inactive
9,Cc1ccc(Sc2ccc(/C=C3/C(=O)NN(c4ccccc4)C3=O)o2)cc1,inactive
10,COc1cccc(C(=O)/C=C2\Sc3ccccc3N2C)c1,inactive
11,Fc1ccc(-c2nnc(CSc3nnc(-c4cccs4)o3)o2)cc1,inactive
12,CC/C(=C\C(=O)c1cccnc1)Nc1ccc(C)c(C)c1,inactive
13,C=C(C)C1CC=C(C)/C(=N/NC(=O)CNc2ccc(OCC)cc2)C1 (stereo not drawn),inactive
14,Cc1[nH]nc2nc3c(c(OC(=O)c4ccccc4)c12)c(=O)n(C)c(=O)n3C,inactive
15,O=C1CC(Nc2ccc3ccccc3c2)C(=O)N1Cc1ccccc1 (stereo not drawn),inactive
16,O=C(COC(=O)C1CCN(c2ccc(C(F)(F)F)cn2)CC1)Nc1ccc(F)cc1[N+](=O)[O-],inactive
17,Cc1ccc(N=Nc2c(C)[nH]n(C(N)=S)c2=O)cc1,inactive
18,O=C(Nc1cccc(C(F)(F)F)c1)c1ccc2nc(-c3ccco3)c(-c3ccco3)nc2c1,inactive
19,Nc1cccc(-c2cc3ccccc3oc2=O)c1,inactive
20,CC(C)c1nnc(NC(=O)CCC(=O)N2CCN(c3ccc(Cl)cc3)CC2)s1,inactive
21,CCCC(=O)Nc1sc2c(c1C#N)CCCCC2,inactive
22,O=[N+]([O-])c1ccc(COc2ccc(-c3[nH]ncc3-c3ccc(Cl)cc3)c(O)c2)cc1,inactive

row,SMILES,outcome
1,Cc1nc(S/C(=C/c2ccc(-c3ccc(Cl)cc3)o2)C(=O)O)n[nH]1,inactive
2,Cc1ccc(NN=C2c3ccccc3-c3ccccc32)cc1,inactive
3,CN1CCC(=NNC(=O)C(=O)Nc2ccccc2F)CC1,inactive
4,O=C(Nc1cccc(-c2ccc(N3CCCCC3)nn2)c1)c1ccc(Br)o1,inactive
5,CCOC(=O)c1sc(C)c2c(=O)n(CC(=O)c3ccc(Br)cc3)nnc12,inactive
6,CCOC(=O)c1ccc(N2CC(O)=C(c3nc4ccccc4c(=O)[nH]3)C2=N)cc1,inactive
7,Cc1ccc(-c2cccc(NC(=O)C3C4C=CC(C4)C3C(=O)O)c2)o1 (stereo not drawn),inactive
8,CCN(CC)S(=O)(=O)c1cccc(NC(=O)Nc2cccc(C(F)(F)F)c2)c1,inactive
9,COc1cc2[nH]c3c(N4CCN(c5ccccn5)CC4)ncnc3c2cc1OC,inactive
10,CC1Nc2ncnc(N3CCN(c4ccccc4)CC3)c2N(Cc2ccc(Br)cc2)C1=O (stereo not drawn),inactive
11,Clc1ccc(CSc2ncn[nH]2)cc1,inactive
12,COc1ccc(-c2ccnc3nc(N4CCN(c5ccccc5)CC4)nn23)cc1,inactive
13,c1ccc(CCN2CN=C(Nc3nc4ccccc4o3)NC2)cc1,inactive
14,Cc1ccc(NC(=O)COC(=O)c2ccc(=O)n(Cc3ccccc3)n2)cc1F,inactive
15,COc1cc(OC)nc(Oc2ccccc2C(=O)Oc2ccc(Cl)cc2)n1,inactive
16,CCNc1nc(NC(C)(C)C)nc(N2CCCCC2)n1,inactive
17,O=C(CCCC(=O)OCC(=O)c1cccs1)Nc1ccc(Oc2ccccc2)cc1,inactive
18,COc1ccc(N2COC3c4cccc5cccc(c45)C32)cc1 (stereo not drawn),inactive
19,Brc1ccc(-c2ccc(/C=N/Nc3nncc(-c4ccccc4)n3)o2)cc1,inactive
20,Cn1nnc(NC(=S)NC(=O)c2ccc(-c3ccc(Br)cc3)o2)n1,inactive
21,Cc1ccc(N/C=C2\C(=O)C3(C)CCC2C3(C)C)cc1C (stereo not drawn),inactive
22,Cc1cc(C(=O)N/N=C/c2ccc(-c3ccc([N+](=O)[O-])cc3Cl)o2)n[nH]1,inactive

row,SMILES,outcome
1,Cc1ccc(-c2cc(C(F)(F)F)n3nc(C(=O)NCCCn4ccnc4)cc3n2)cc1C,inactive
2,CCOC(=O)/C(=N\Nc1ccc(Br)cc1)N1CC(C)OC(C)C1 (stereo not drawn),inactive
3,C=CCn1c(=O)/c(=C/c2ccc(Cl)cc2)s/c1=C(/C#N)c1nnc2n1CCCCC2,inactive
4,Nc1ccc2c(c1)oc1ccccc12,inactive
5,CCOC(=O)NNc1ccccc1,inactive
6,CC1(CCc2ccccc2)NC(=S)N(c2ccc(Cl)cc2)N1 (stereo not drawn),inactive
7,Cn1c(=O)c2[nH]c(-c3ccc(S(=O)(=O)O)cc3)nc2n(C)c1=O,inactive
8,COc1ccc(NC2=C(C(C)=O)C(c3ccc4c(c3)OCO4)C(C(C)=O)C(C)(O)C2)cc1 (stereo not drawn),inactive
9,Nc1ccc(Oc2ccc3c(c2)OCO3)cc1,inactive
10,Nc1ccc2c(c1)nnn2-c1ccccc1,inactive
11,O=S(=O)(Nc1ccn(-c2ccccc2)n1)c1ccc(Br)cc1,inactive
12,Cc1ccc(S(=O)(=O)c2nc(Nc3nccs3)sc2Cl)cc1,inactive
13,O=C(CSc1nc2cc(Cl)ccc2o1)c1cccs1,inactive
14,COC12C(COC(N)=O)C3=C(C(=O)C(C)=C(N)C3=O)N1CC1C2N1C (stereo not drawn),inactive
15,Oc1ccc(Br)cc1/C=N/Nc1nc(N2CCCCC2)nc(N2CCOCC2)n1,inactive
16,Nc1ccc(CCc2ccc(N)cc2)cc1,inactive
17,COc1cc(/C=N/N(C)c2ccccc2)cc(Cl)c1O,inactive
18,COc1cc2c(-c3ccc4[nH]ccc4c3)c(-c3ccc(C#N)cc3)oc(=O)c2cc1OC,inactive
19,O=[N+]([O-])c1ccc(-c2ccc(/C=N/c3c(-c4ccco4)nc4ccccn34)o2)cc1,inactive
20,O=C1NC(=O)/C(=C/c2ccc(-c3cccc([N+](=O)[O-])c3)o2)S1,inactive
21,O=[N+]([O-])c1ccc(-c2csc(NN=C3CCCC3)n2)cc1,inactive
22,Nc1c(C(=O)Nc2ccc(Br)cc2)sc2nc(-c3ccco3)ccc12,inactive

row,SMILES,outcome
1,CCCCn1cnc2cc(NCc3cccc(OC)c3O)ccc21,inactive
2,COc1ccc(NC(C#N)c2ccc(OC)cc2)cc1 (stereo not drawn),inactive
3,Nc1ccn([C@@H]2O[C@H](CO)[C@@H](O)C2O)c(=O)n1 (stereo partly drawn),inactive
4,O=C(CSCC(=O)Nc1ccc2ccccc2c1)NCc1ccccc1,inactive
5,Cn1ccnc1-c1nnn(-c2ccc(Cl)c(Cl)c2)n1,inactive
6,CCOc1ccc(-n2c(-c3ccc(Br)cc3)c[n+]3c2CCCCC3)cc1,inactive
7,c1ccc(Cn2nnc3c(N4CCc5ccccc5C4)ncnc32)cc1,inactive
8,Cn1c(=O)c(C(=O)COC(=O)c2cc(C(F)(F)F)nc3c(C(F)(F)F)cccc23)c(N)n(CC2CC2)c1=O,inactive
9,Cc1cc(NC(=O)c2noc3c2CCCC3)nn1Cc1ccc(Cl)cc1,inactive
10,Cc1ccc(NC(=O)/C(Cl)=C\c2ccccc2)cc1,inactive
11,Nc1ccc2c(c1)Cc1ccccc1-2,inactive
12,C/C=C(\C)C(=O)Nc1cccc(C2=NOC3(C2)C[C@H](C(N)=O)N(C(=O)c2cc([N+](=O)[O-])cc([N+](=O)[O-])c2)C3)c1 (stereo partly drawn),inactive
13,CCc1cc(C(=O)Nc2ccc(C)cc2Br)cs1,inactive
14,CC(=O)CCSc1ncnc2sc(-c3ccccc3)cc12,inactive
15,O=C(CCSc1ccc(Cl)cc1)NC12CC3CC(CC(C3)C1)C2,inactive
16,Nc1cc(=O)[nH]c(SCc2csc(-c3ccccc3)n2)n1,inactive
17,CSc1ccccc1C(=O)NC1CCSc2ccccc21 (stereo not drawn),inactive
18,Cc1cccc(COc2ccccc2/C=N/Nc2ccc([N+](=O)[O-])cc2)c1,inactive
19,CCCn1c(O)c(N=NC(=O)c2ccco2)c2ccccc21,inactive
20,CCn1nc(C)c(C(=O)Nc2cc(Oc3cc(C)cc(C)c3)cc([N+](=O)[O-])c2)c1C,inactive
21,Cc1c(Cl)c([N+](=O)[O-])nn1Cc1ccc(C(=O)N/N=C\c2cccc(Br)c2)o1,inactive
22,CN1C(=O)CC(c2ccccc2)C1=O (stereo not drawn),inactive

row,SMILES,outcome
1,COc1ccc(OC)c(C(=O)NC(CC(N)=O)c2ccc(NCc3ccc(F)c(F)c3)c([N+](=O)[O-])c2)c1 (stereo not drawn),inactive
2,Nc1ccc2oc(-c3cccs3)nc2c1,inactive
3,Fc1cccc2sc(Nc3nc4cc5c(cc4s3)OCO5)nc12,inactive
4,CC1=CC(=O)NP(=O)(Oc2ccc3ccccc3c2)N1 (stereo not drawn),inactive
5,O=C(OCCN1C(=O)c2ccccc2C1=O)c1cc2ccccc2o1,inactive
6,C=CCc1cccc(CNc2cnc3ccccc3c2)c1O,inactive
7,CNc1cccccc1=S,inactive
8,COc1cc2cnc(-c3ccccc3)c(-c3ccc(C(F)(F)F)cc3)c2cc1OC,inactive
9,CCCCc1cc(=O)oc2cc(O)ccc12,inactive
10,Cc1n[nH]c(=S)n1/N=C/c1cccc(OCc2ccccc2)c1,inactive
11,COC(=O)c1cccc(C#CC(NP(=O)(c2ccccc2)c2ccccc2)c2ccccc2)c1 (stereo not drawn),inactive
12,COc1ccc(NC(=O)CN(C)C(=O)c2n[nH]c3ccccc23)cc1,inactive
13,CCOC(=O)c1cc(-c2cccc([N+](=O)[O-])c2)on1,inactive
14,O=C(C1CCC1)N1CCN(S(=O)(=O)c2ccc(Br)cc2Cl)CC1,inactive
15,CCCNC(=O)NC(=O)COc1ccc2oc3ccccc3c2c1,inactive
16,COc1ccc(N=Cc2ccc(CNS(=O)(=O)c3ccc(Cl)cc3)o2)cc1,inactive
17,CCOC(=O)c1ccc(NC(=S)Nc2ccc3[nH]c(=O)[nH]c3c2)cc1,inactive
18,CCCN(C(=O)CCOc1ccc(C(C)(C)C)cc1)c1c(N)n(Cc2ccccc2)c(=O)[nH]c1=O,inactive
19,O=C(N/N=C/c1cn(-c2ccccc2)nc1-c1cccs1)c1ccc(Cl)cc1,inactive
20,c1ccc(CCNc2ncnc3c2cnn3-c2ccccc2)cc1,inactive
